DT40 TDP1 CPT: DT40-hTDP1 cell growth loss with CPT; chicken DT40 Tdp1-/-;hTDP1 cells + 20 nM CPT, ATP luminescence, 48 h; Potency, µM (doses to about 46.2 µM), most hits filed as inhibitors; 420,000 compounds, 12% hits; AID 686979; further: nearly all actives have a fitted effect of over 55% in size
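Cell growth measured by CellTiter-Glo luminescence after a minimum 48 h, 37 C compound exposure with 20 nM CPT in Tdp1-knockout DT40 cells stably expressing hTDP1, seeded 400/well; qHTS titration format.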
SW480 rerep: DNA re-replication induction in SW480 cells | 340,000 compounds, 1.8% hits | Potency, µM (series often up to 46.1 µM), most hits filed as activators | SW480 DNA re-replication, Hoechst DNA content imaging, 48 h | AID 624297; further: nearly all actives have a fitted effect of over 55% in size
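Compounds, transferred as 23 nL by pin tool, were incubated with cells for 48 hr; DNA content per nucleus was then quantified by Hoechst staining and fluorescence plate imaging.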
MCF10A rereplic: DNA re-replication induction in MCF 10a cells; MCF 10A DNA re-replication, Hoechst nuclear intensity, 48 h; Potency, µM (doses to about 46.1 µM), hits mostly activators; 350,000 compounds, 2.9% hits; AID 624296; further: nearly all actives have a fitted effect of over 50% in size
IL-1B inflam inh: inflammasome signaling inhibition, IL-1 beta readout; THP-1 LPS/ATP IL-1B secretion, AlphaLISA, 16 h; hits give low values; activity change, % at 57.5 µM; 360,000 compounds, 4.7% hits; AID 743279; in the data active means activity change below about -50%; inconclusive means mostly about -30% to -49%
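THP-1 cells pretreated 1 hr with compounds (up to 57.5 uM final), then stimulated with LPS (250 ng/mL final) plus ATP (1.25 mM final); secreted IL-1B measured by AlphaLISA after 16 hr, decreased signal indicating inhibition.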
BCR signal inh: chronic active BCR signaling inhibition | Potency, µM (series often up to 46.1 µM), usual class: inhibitors | ABC-DLBCL IkBa-CBG/CBR reporter, luminescence ratio, 4 h | 340,000 compounds, 0.05% hits; active means well fitted inhibition curve with a large enough effect in the signal ratio, with a control signal flat, not every such curve was filed as active; inconclusive means small, poorly fitted or top-dose-only effect, or effect the other way, or a change in a side signal; the % refers to the signal ratio
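Doxycycline induced both beetle luciferases in TMD8 lymphoma cells; IKK-driven degradation limits the IkappaBalpha-fused green signal, while red luminescence normalises for cell number and nonspecific effects. Compounds tested up to 46 uM, 4 hrs.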
DT40 TDP1 no CPT: qHTS for Inhibitors of human tyrosyl-DNA phosphodiesterase 1 (TDP1): qHTS in cells in absence of CPT | DT40 Tdp1-/- hTDP1 cells, no CPT, ATP luminescence, 48 h | Potency, µM (doses to about 46.2 µM), usual class: inhibitors | 420,000 compounds, 15% hits | AID 686978, 2013; further: nearly all actives have a fitted effect of over 55% in size
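No-CPT arm: Tdp1-/-;hTDP1 DT40 cells (400/well) plus compounds, incubated ≥48 hr at 37 °C. Readout CellTiter-Glo luminescence.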
Hits are given with their value; - = inactive; ? = inconclusive; . = no result shown; [ ] = another dose, or the depositor's remark. A selection: hits, their analogues and other compounds. The true share with any hit is near 19%. Unless noted, the call rests on the fitted dose curve; in most records, active means well fitted curve in the direction sought with a large enough effect; inconclusive means small, poorly fitted or top-dose-only effect, or another doubt; inactive means no such curve, though single readings can be large; an effect the other way counts as inactive or inconclusive.

SMILES	DT40 TDP1 CPT	SW480 rerep	MCF10A rereplic	IL-1B inflam inh	BCR signal inh	DT40 TDP1 no CPT
COc1ccccc1C(NC(C)=O)c1cc(Cl)c2cccnc2c1O (configuration not stated)	1.6µM	0.58µM	?	-	?	2.3µM
COc1cccc(OC)c1/C=C/C(=O)NC1CCCCC1	-	-	-	-	?	?
O=C(NCC1CCN(Cc2ccccc2F)CC1)Nc1ccccc1F	-	-	-	-	-	-
Cc1ccc(C(=O)ONC(=O)c2ccc(Cl)cc2)cc1[N+](=O)[O-]	?	?	-	?	?	?
CCN(C[C@H]1N[C@@](CC)(C(=O)OC)[C@H]2C(=O)N(C)C(=O)[C@@H]12)C(=O)c1ccc(C(C)(C)C)cc1	-	-[9.22 µM]	?	-	-	?
CCc1nc2ccc(C(=O)NCCCn3ccnc3)cn2c1N(C)CCCc1ccccc1	18µM	.	.	?	.	?
CCOC(=O)C1=CCN(S(=O)(=O)c2ccc(C)cc2)C1c1ccc(Cl)c(Cl)c1 (configuration not stated)	?	.	.	-	.	?
COc1ccc(Nc2nc(N3CCCCC3)nc3ccccc23)c(OC)c1	?	-	-	-62.4	?	?
CCOC(=O)C1(Cc2ccccc2)CCN(Cc2ccon2)CC1	-	-	-	-	-	-
Cc1cccc(C(=O)Nc2c(-c3ccccc3)nc3cc(C)ccn23)c1	?	.	.	.	.	21µM
Cc1ccc(S(=O)(=O)N(CC(=O)c2ccccc2)C(=O)N2CCN(C)CC2)cc1	?	-	-	-	-	-
Cc1nnsc1Sc1ccccc1C(=O)O	-	-	-	-	-	-
O=C(CSc1ccccc1C(=O)NCc1ccccc1)NC1CCCCCCC1	?	-	-	-101	-	?
Cc1ccc(-c2ccc(=O)n(CC(=O)NCCC(C)C)n2)cc1	-	-	-	-	-	-
COc1ccc(C2C(=O)N(C3CCCCCC3)CC(=O)N2CCc2ccc(OC)c(OC)c2)cc1 (configuration not stated)	?	.	.	.	-	?
O=C(O)c1ccccc1Nc1ccc([N+](=O)[O-])c2nonc12	-	-	?	-	?	?
COc1ccc(S(=O)(=O)N2CCN(C/C=C/c3ccccc3)CC2)cc1F	-	-	-	-65	-	?
Cc1cc2cc3c(cc2nc1SCC(=O)N1c2ccccc2CC1C)OCO3 (configuration not stated)	?	-	-	-	-	20.6µM
C/C(=N\NC(=O)c1c(Cl)cnn1C)c1ccc(NC(=O)c2ccc(Br)o2)cc1	?	?	?	-	-	-
Cc1ccc2nc3sc(C(=O)Nc4ccc(F)cc4)cc3cc2c1	?	.	.	.	-	?
COc1ccc(N(CC(=O)Nc2ccccc2OC)S(=O)(=O)c2ccc(NC(C)=O)cc2)cc1	5.2µM	18µM	13µM	-	?	5.2µM
O=C(c1cc(-c2ccncc2)nc2ccccc12)N1CCN(c2ccccc2O)CC1	?	-	-	-	-	?
O=S1(=O)CCOC[C@H](c2ccccc2)N1Cc1ccc(F)cc1	?	.	.	.	.	11.2µM
Cn1nccc1/C=C(/C#N)S(=O)(=O)c1ccccc1	23µM	?	?	-	?	?
COc1ccccc1N1CCN(C(=O)c2coc(=O)c(Br)c2)CC1	3.26µM	-	?	-	-	7.31µM
CCc1nc2ccc(C(=O)NCCN3CCOCC3)cn2c1N(C)Cc1ccc(OC)cc1	?	.	.	-	.	23µM

Bioassay records (PubChem)
